Measured values reported in the supplement of paper PMC11732987, “Enantioselective OTUD7B fragment discovery through chemoproteomics screening and high-throughput optimisation” (Communications Chemistry, 2025).

Key:
Assay in all cases: log2 ratio of Biotin-Ahx-Ub-VS probe labelling (fragment/DMSO); higher = less target engagement (more negative = stronger competition), active = hit call of the paper (q ≤ 0.05, log2 ratio ≤ -1)
Settings in all cases: compound concentration: 200 uM; treatment time: 3 h
[1] = biological target: T1, USP42 (UniProt Q9H9J4)
T1 sequence (whole entry): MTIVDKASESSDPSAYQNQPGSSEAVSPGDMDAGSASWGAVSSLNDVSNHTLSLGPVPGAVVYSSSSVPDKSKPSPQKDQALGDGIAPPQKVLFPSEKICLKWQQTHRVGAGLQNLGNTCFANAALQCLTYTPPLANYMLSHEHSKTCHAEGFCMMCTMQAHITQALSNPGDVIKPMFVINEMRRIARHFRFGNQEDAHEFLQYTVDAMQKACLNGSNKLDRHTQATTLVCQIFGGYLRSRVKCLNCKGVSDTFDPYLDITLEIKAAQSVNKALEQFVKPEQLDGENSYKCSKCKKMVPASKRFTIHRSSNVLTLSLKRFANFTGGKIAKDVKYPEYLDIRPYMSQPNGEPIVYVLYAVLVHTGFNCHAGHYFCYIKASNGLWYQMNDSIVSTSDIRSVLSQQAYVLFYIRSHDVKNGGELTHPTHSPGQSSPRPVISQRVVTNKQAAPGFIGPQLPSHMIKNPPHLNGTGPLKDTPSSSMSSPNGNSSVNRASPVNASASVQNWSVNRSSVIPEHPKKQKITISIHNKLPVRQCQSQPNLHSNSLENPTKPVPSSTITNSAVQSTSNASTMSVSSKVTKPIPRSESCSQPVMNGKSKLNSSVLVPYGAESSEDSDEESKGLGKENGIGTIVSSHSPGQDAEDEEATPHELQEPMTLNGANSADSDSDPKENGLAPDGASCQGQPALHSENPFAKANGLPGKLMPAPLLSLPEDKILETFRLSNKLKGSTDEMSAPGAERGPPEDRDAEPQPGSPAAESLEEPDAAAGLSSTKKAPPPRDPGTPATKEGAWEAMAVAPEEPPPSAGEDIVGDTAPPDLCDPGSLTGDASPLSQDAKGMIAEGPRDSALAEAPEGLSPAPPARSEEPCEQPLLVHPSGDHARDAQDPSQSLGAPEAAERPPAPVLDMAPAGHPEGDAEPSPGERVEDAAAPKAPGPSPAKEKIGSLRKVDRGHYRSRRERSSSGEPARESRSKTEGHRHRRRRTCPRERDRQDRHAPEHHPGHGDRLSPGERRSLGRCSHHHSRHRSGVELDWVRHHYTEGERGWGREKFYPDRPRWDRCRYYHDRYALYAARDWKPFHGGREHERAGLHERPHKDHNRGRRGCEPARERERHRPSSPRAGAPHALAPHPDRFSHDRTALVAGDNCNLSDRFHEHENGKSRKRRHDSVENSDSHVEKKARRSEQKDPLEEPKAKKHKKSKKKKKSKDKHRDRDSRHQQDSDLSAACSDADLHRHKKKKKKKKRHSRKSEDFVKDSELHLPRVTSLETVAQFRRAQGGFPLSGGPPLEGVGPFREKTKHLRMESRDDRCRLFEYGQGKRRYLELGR
In short: (§1)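 HEK293T lysate, 495 µg per sample in Tris/CHAPS/IGEPAL buffer with protease inhibitors, was treated in triplicate with fragment at 200 µM or vehicle for 3 h and then with Biotin-Ahx-Ub-VS at 0.5 µM final for 1 h. Labelled DUBs were NeutrAvidin-enriched, digested with LysC and trypsin, and run by diaPASEF LC-MS/MS. Spectronaut label-free quantities were global-median-normalised, and values are average log2 fragment/vehicle ratios by unpaired t-test on proteins with ≥2 unique peptides.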

[2] = biological target: USP46 (UniProt P62068)
In short: as §1

[3] = biological target: T2, USP47 (UniProt Q96K76)
T2 sequence (whole entry): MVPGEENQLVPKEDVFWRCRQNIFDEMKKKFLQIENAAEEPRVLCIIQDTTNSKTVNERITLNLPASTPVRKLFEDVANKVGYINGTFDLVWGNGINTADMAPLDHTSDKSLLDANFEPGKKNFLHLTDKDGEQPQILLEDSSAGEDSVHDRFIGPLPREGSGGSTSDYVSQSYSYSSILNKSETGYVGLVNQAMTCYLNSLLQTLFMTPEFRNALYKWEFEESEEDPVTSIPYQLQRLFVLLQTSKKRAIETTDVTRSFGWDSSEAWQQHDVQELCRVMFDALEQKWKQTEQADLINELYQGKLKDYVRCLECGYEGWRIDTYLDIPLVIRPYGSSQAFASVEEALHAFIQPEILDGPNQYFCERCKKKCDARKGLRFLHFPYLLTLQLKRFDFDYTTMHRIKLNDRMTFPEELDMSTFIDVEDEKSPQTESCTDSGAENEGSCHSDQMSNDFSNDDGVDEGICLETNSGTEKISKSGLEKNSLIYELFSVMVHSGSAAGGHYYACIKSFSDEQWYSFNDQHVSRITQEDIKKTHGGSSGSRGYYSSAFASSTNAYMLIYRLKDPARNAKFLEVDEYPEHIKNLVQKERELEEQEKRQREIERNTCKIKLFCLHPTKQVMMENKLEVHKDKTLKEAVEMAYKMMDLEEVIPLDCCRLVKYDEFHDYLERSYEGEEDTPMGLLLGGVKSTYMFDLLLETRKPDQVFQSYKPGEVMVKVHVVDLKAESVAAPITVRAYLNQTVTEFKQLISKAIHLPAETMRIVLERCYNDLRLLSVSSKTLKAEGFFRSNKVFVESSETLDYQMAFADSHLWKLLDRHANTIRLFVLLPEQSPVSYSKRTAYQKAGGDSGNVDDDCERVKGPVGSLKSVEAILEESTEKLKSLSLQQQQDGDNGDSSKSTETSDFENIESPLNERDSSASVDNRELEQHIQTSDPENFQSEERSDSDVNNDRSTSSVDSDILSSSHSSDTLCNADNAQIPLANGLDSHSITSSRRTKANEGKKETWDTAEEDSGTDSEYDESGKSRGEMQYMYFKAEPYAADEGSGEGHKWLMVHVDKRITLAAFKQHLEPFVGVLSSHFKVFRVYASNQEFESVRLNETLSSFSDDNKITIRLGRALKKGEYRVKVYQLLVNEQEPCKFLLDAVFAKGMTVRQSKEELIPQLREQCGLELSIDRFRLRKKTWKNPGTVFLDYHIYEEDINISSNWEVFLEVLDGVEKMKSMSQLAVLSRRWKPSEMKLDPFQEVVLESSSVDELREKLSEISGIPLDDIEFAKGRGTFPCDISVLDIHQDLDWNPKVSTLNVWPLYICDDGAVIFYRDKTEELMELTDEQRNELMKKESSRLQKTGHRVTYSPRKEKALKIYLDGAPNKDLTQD
In short: as §1

[4] = biological target: T3, USP48 (UniProt Q86UV5)
T3 sequence (whole entry): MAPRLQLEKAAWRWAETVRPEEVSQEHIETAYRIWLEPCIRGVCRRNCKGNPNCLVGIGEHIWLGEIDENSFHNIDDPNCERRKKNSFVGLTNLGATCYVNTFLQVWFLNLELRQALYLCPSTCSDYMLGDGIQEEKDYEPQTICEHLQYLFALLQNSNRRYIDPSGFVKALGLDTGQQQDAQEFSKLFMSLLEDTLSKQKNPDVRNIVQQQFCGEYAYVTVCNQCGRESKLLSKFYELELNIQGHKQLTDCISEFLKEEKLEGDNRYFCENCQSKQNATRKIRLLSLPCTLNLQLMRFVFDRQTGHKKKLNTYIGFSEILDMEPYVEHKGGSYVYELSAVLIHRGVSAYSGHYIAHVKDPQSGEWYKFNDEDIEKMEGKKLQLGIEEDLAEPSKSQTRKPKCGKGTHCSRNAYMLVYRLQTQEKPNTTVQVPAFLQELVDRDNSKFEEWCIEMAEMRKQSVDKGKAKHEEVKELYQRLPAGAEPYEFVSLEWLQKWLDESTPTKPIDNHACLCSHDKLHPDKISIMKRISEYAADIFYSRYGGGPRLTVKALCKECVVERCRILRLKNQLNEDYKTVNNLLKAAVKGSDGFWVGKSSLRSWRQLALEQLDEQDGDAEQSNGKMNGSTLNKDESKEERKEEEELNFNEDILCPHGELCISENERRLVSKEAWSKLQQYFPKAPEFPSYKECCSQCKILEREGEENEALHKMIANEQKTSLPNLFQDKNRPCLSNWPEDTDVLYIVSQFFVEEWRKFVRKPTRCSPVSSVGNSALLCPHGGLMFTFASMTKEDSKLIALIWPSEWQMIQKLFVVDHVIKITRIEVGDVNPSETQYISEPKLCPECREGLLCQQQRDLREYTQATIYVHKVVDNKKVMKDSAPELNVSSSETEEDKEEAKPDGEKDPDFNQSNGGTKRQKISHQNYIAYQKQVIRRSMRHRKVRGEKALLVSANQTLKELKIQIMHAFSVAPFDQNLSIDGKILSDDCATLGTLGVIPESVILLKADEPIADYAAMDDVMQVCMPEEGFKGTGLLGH
In short: as §1

[5] = biological target: T4, USP5 (UniProt P45974)
T4 sequence (whole entry): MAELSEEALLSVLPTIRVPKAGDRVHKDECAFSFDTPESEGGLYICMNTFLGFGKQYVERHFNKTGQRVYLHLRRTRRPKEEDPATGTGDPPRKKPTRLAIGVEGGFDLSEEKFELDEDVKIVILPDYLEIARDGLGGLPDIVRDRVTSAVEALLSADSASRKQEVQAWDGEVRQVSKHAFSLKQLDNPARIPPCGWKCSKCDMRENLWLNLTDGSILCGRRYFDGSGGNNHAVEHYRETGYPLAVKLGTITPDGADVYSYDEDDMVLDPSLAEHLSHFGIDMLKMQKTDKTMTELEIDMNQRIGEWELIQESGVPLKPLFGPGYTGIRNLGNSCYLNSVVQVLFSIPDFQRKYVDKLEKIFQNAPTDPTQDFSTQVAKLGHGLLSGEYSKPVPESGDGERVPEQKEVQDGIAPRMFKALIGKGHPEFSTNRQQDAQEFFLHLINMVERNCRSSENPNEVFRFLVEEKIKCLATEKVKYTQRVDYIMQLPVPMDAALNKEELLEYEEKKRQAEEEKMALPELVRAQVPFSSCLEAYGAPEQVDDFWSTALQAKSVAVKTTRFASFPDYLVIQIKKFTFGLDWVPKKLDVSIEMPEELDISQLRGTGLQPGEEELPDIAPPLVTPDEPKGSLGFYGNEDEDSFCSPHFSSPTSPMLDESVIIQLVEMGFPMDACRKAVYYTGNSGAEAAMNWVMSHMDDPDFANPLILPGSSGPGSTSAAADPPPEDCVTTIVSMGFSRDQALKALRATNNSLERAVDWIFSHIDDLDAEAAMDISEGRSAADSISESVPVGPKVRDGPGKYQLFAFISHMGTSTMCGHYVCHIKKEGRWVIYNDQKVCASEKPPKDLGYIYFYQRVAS
In short: as §1

[6] = biological target: USP54 (UniProt Q70EL1)
In short: as §1

[7] = biological target: USP7 (UniProt Q93009)
In short: as §1

[8] = biological target: T5, USP8 (UniProt P40818)
T5 sequence (whole entry): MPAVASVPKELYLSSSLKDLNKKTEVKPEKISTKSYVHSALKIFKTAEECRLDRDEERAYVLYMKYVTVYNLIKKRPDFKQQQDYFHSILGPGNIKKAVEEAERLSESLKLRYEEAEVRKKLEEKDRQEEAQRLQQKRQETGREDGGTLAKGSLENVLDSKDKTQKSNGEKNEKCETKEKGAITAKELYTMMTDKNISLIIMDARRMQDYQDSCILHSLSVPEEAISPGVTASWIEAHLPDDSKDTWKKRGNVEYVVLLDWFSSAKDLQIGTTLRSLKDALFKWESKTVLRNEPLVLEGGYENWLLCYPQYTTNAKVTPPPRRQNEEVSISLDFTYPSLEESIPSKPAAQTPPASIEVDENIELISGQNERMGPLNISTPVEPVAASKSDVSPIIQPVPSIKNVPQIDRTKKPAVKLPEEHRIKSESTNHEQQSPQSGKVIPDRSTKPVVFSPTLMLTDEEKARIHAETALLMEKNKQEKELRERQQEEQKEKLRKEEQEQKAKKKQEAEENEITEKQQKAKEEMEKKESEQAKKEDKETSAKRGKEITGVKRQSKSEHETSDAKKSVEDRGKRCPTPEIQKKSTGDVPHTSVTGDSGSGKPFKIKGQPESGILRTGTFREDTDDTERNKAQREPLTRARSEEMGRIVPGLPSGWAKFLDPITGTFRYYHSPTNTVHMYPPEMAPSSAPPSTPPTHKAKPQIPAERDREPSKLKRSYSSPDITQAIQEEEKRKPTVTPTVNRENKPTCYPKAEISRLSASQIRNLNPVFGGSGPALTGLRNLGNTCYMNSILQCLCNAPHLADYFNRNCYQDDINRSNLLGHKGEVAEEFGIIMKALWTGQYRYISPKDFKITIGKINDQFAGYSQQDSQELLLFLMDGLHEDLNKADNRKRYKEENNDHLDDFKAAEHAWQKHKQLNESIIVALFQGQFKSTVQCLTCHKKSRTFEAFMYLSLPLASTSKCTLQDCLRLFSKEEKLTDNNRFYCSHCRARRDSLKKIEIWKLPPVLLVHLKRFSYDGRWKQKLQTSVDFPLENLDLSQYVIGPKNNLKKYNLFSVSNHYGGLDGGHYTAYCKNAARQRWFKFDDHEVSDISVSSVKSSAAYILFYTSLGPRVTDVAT
In short: as §1

[9] = biological target: USP9X (UniProt Q93008)
In short: as §1

[10] = biological target: UniProt O00487
In short: as §1

Measured: log2 ratio of Biotin-Ahx-Ub-VS probe labelling

Chain of USP7 (Q93009 whole entry, looked up): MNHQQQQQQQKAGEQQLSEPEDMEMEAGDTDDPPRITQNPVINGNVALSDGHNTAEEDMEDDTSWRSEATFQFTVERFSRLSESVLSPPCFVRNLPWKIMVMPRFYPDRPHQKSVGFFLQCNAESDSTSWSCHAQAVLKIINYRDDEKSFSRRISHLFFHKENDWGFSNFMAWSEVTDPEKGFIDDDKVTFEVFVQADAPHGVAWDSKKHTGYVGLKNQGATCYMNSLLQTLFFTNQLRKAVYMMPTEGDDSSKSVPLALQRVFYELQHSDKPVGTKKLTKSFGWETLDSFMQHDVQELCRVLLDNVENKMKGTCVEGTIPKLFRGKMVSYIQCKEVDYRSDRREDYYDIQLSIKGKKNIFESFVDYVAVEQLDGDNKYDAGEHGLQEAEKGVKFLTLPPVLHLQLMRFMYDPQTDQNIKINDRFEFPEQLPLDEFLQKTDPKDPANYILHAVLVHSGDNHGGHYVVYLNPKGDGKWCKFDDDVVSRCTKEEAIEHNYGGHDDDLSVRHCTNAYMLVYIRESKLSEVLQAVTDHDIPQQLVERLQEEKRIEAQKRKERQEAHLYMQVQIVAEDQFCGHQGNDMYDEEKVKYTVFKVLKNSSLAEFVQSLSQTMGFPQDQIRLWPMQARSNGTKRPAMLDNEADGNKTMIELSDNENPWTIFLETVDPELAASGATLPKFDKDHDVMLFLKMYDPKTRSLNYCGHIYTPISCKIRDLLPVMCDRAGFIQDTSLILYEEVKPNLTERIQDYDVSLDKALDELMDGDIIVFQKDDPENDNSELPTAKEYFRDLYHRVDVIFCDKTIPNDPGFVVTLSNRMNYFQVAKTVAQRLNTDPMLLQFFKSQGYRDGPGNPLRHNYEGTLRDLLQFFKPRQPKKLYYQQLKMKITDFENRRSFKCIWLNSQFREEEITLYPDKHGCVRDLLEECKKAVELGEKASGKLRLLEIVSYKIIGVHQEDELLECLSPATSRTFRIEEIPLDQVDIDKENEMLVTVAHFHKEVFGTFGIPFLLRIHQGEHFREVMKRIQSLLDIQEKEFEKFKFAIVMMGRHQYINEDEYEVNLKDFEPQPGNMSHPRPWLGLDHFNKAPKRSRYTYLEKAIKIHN
Chain of UniProt O00487 (O00487 whole entry): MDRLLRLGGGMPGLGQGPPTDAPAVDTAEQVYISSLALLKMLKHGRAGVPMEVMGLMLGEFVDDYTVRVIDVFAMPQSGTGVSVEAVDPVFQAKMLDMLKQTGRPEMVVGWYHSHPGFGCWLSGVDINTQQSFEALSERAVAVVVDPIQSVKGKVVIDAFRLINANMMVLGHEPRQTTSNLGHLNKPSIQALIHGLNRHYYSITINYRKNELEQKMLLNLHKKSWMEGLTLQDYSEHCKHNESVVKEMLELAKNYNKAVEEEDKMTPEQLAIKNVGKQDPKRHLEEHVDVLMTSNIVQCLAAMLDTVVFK
Chain of USP9X (Q93008 whole entry): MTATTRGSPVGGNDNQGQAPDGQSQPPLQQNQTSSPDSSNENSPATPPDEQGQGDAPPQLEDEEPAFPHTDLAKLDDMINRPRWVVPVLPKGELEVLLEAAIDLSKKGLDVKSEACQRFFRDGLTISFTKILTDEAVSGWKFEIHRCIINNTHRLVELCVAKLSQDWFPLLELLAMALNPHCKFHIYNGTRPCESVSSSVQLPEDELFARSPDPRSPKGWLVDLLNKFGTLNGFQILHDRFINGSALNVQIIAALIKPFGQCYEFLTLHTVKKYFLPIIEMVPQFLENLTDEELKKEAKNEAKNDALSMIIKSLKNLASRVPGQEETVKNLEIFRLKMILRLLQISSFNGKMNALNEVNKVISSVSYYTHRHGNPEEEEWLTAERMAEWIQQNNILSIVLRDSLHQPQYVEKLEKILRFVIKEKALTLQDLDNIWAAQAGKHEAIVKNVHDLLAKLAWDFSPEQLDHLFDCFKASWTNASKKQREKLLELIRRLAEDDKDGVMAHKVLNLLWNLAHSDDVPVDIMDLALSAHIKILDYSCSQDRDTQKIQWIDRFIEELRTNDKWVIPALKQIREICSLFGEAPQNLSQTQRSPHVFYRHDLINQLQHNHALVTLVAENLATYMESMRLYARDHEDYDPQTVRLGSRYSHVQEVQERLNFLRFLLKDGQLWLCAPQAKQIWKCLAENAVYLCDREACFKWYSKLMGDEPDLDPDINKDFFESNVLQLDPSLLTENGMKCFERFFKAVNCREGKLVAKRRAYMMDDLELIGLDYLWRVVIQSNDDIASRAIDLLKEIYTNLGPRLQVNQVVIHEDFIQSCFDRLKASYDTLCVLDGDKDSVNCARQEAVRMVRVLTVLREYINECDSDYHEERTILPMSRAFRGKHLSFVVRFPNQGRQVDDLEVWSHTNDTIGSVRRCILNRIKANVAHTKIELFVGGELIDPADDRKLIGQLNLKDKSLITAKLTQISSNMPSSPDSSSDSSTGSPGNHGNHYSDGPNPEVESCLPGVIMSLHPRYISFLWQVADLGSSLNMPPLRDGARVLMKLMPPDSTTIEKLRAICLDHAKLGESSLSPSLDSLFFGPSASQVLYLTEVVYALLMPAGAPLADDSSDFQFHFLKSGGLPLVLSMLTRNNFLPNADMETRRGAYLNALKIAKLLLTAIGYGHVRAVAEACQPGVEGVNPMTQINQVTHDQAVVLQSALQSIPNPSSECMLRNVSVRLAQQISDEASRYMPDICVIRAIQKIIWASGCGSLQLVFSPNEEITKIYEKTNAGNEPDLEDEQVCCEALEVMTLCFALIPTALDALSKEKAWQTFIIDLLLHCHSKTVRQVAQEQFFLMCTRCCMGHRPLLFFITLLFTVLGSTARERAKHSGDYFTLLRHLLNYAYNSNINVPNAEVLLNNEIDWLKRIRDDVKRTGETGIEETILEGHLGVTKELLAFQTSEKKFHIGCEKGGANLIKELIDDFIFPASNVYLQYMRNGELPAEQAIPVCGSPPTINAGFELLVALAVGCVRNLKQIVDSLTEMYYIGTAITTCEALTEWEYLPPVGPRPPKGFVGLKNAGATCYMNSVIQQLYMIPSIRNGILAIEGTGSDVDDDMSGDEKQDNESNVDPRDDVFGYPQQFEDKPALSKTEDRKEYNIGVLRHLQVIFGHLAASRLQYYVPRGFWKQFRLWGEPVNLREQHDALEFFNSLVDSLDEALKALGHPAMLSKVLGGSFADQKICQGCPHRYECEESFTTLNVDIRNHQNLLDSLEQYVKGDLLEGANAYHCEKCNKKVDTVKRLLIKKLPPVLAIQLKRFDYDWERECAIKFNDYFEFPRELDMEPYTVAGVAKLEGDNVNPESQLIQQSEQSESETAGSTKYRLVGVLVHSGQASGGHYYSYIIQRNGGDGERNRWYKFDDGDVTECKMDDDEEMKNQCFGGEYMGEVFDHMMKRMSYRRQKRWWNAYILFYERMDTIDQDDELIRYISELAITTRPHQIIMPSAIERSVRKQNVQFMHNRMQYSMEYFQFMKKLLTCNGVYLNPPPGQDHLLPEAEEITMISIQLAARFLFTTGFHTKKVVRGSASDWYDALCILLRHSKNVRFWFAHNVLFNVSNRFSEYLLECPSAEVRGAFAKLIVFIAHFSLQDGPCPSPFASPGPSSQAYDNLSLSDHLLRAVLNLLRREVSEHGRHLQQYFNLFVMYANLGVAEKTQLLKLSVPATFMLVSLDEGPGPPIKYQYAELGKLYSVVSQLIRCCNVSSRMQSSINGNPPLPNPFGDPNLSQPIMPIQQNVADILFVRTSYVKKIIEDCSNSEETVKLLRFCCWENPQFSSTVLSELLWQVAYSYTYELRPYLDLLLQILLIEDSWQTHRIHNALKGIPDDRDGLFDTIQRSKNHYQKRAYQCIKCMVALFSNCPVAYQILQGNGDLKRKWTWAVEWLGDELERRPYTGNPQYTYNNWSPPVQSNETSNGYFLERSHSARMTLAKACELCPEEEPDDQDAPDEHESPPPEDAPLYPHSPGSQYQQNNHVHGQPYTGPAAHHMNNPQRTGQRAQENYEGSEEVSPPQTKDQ
Chain of USP46 (P62068 whole entry): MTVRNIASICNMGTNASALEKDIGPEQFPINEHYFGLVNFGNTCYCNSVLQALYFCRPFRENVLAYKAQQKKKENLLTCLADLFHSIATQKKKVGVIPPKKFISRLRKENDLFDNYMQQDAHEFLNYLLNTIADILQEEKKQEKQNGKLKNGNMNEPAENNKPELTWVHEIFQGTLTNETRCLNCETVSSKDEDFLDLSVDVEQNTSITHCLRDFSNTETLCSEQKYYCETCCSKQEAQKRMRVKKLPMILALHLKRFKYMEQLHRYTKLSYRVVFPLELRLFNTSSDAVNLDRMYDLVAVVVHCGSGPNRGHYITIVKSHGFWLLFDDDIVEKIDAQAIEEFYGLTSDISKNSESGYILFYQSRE

O=C(CCl)NCCc1ccc(F)cc1
inactive: [1] 0.0996 | [2] 0.235 | [3] -0.0571 | [4] -0.229 | [5] 0.066 | [6] 0.699 | [7] -0.0342 | [8] -0.0379 | [9] -0.0191 | [10] 0.113
